Drawing on article PMC11062922 (Nature Chemical Biology, 2023), this text covers potency estimated from few doses for 18 compounds.

Parameters in all cases: species or system human, MV4-11 + K-562 + COLO205 + SK-N-BE2 + OVCAR-8
Experiment [1] concerns PDGFRB. The conditions noted are these: read-out: apparent Kd; compound concentrations: 100 nM and 1000 nM (sheet 'Samples'), CATDS: 0.33776588797305401; n = 1.
Experiment [2] concerns T1, DJA1.
T1 construct: gene DNAJA1
The conditions noted are these: read-out: apparent Kd, n = 1.

For experiment [3], the system named is EPHB2. The conditions noted are these: read-out: apparent Kd; compound concentrations: 100 nM and 1000 nM (sheet 'Samples'), CATDS: 3.4039918374270103E-2; n = 1.
Experiment [4] has as its system MAPK9. Particulars: read-out: apparent Kd, n = 1.
Experiment [5] concerns NQO2. The conditions noted are these: read-out: apparent Kd, n = 1.
For experiment [6], the system named is PIK3CD. Particulars: read-out: apparent Kd, n = 1.
Experiment [7] concerns MAP2K1. Particulars: read-out: apparent Kd, n = 1.
Experiment [8] has as its system MAP2K2. Particulars: read-out: apparent Kd, n = 1.
Experiment [9] relates to NQO1. The conditions noted are these: read-out: apparent Kd, n = 1.
The test system of experiment [10] is PDXK. Particulars: read-out: apparent Kd, n = 1.
Experiment [11] concerns CSNK1D. The conditions noted are these: read-out: apparent Kd, n = 1.
Experiment [12] concerns MAPKAPK2. Particulars: read-out: apparent Kd, n = 1.
The subject of experiment [13] is TGFBR2. The conditions noted are these: read-out: apparent Kd, n = 1.
Experiment [14] deals with ACVR2B. The conditions noted are these: read-out: apparent Kd; compound concentrations: 100 nM and 1000 nM (sheet 'Samples'), CATDS: 3.61499985403008E-2; n = 1.
The test system of experiment [15] is BUB1. The conditions noted are these: read-out: apparent Kd; compound concentrations: 100 nM and 1000 nM (sheet 'Samples'), CATDS: 2.9368799543599802E-2; n = 1.
Setting [16] is: compound concentrations:100 nM and 1000 nM (sheet 'Samples').

Structures are written as SMILES. Where two headings read alike, the source gives them in different places.

In the case of `O=C1NC(=O)C(c2cccc(Cl)c2)=C1Nc1ccc(O)c(Cl)c1` [SB-409514], the potency estimated from few doses in experiment [1] was 1.28 µM.
As for `COc1ccc(C2=C(c3cn(C)c4ccccc34)C(=O)NC2=O)cc1OC` [RO3206363-000], the potency estimated from few doses in [2] (compound concentrations: 100 nM and 1000 nM (sheet 'Samples'), CATDS: 3.2513241063347201E-2) is 1.71 µM; in experiment [3], 1.43 µM; in experiment [4] (compound concentrations: 100 nM and 1000 nM (sheet 'Samples'), CATDS: 8.8329407260920895E-2) it was 0.133 µM; in [5] (compound concentrations: 100 nM and 1000 nM (sheet 'Samples'), CATDS: 4.2100406306544602E-2), 0.722 µM; in experiment [6] (compound concentrations: 100 nM and 1000 nM (sheet 'Samples'), CATDS: 0.47573299908292999) it was 0.0093 µM.
Consider `Fc1cccc(COc2ccc(Nc3ncncc3C#Cc3ccccc3)cc2Cl)c1` [GW651576X], for which the potency estimated from few doses in [2] (compound concentrations: 100 nM and 1000 nM (sheet 'Samples'), CATDS: 6.6379654075199995E-2) is 1.04 µM; in experiment [7] (compound concentrations: 100 nM and 1000 nM (sheet 'Samples'), CATDS: 4.57330679966748E-2), 2.2 µM; in experiment [8] (compound concentrations: 100 nM and 1000 nM (sheet 'Samples'), CATDS: 5.7439305981691703E-2) it was 1.35 µM; in experiment [9] (compound concentrations: 100 nM and 1000 nM (sheet 'Samples'), CATDS: 4.6647451225595299E-2) it was 2.09 µM.
As to `COc1cc(F)c(F)c(F)c1C(=O)c1cnc(NC2CCN(S(C)(=O)=O)CC2)nc1N` [RO4600703-000], the figures for the potency estimated from few doses in experiment [5] (setting [16]) and in [10] (setting [16]) were 0.426 µM and 0.501 µM, respectively.
In the case of `Clc1ccc(-c2nn3ncccc3c2-c2ccnc(Nc3ccccc3)n2)cc1` [GW829055X], the potency estimated from few doses in experiment [2] (compound concentrations: 100 nM and 1000 nM (sheet 'Samples'), CATDS: 4.1892877755586803E-2) was 1.06 µM; in experiment [7] (compound concentrations: 100 nM and 1000 nM (sheet 'Samples'), CATDS: 0.148171076580532) it was 0.138 µM; in experiment [8] (compound concentrations: 100 nM and 1000 nM (sheet 'Samples'), CATDS: 3.8918058303858701E-2), 1.25 µM; in experiment [9] (compound concentrations: 100 nM and 1000 nM (sheet 'Samples'), CATDS: 4.2030828964441901E-2), 1.05 µM.
In the case of `COc1ccc(Nc2nccc(N3CCC(NC(=O)Nc4cccc(OC)c4)C3)n2)cc1` (stereo not drawn) [GSK1379742A], the potency estimated from few doses in [7] (compound concentrations: 100 nM and 1000 nM (sheet 'Samples'), CATDS: 0.105548477944527) is 2.4 µM; in experiment [8] (compound concentrations: 100 nM and 1000 nM (sheet 'Samples'), CATDS: 0.114470387989454), 1.98 µM; in [9] (compound concentrations: 100 nM and 1000 nM (sheet 'Samples'), CATDS: 0.15295412535869199) it was 1.12 µM.
As to `CC(=O)Nc1ccc2c(C3=C(c4cn(C)c5ccccc45)C(=O)NC3=O)cn(C)c2c1` [RO0317596-000], the potency estimated from few doses was 1.59 µM in experiment [5] (compound concentrations: 100 nM and 1000 nM (sheet 'Samples'), CATDS: 0.111698981376187); 0.554 µM in experiment [10] (compound concentrations: 100 nM and 1000 nM (sheet 'Samples'), CATDS: 0.18147743783192199).
For `Cn1cc(C2=C(c3cccc([N+](=O)[O-])c3)C(=O)NC2=O)c2ccccc21` [RO0317474-000], the potency estimated from few doses is 1.96 µM in [5] (compound concentrations: 100 nM and 1000 nM (sheet 'Samples'), CATDS: 0.12983117909003999); 0.628 µM in [10] (compound concentrations: 100 nM and 1000 nM (sheet 'Samples'), CATDS: 0.221818886522231).
Take `COc1ccc(COc2ccc(Cc3cnc(N)nc3N)cc2OC)cc1` [GW632580X]: the potency estimated from few doses in experiment [8] (setting [16]) was 1.63 µM.
Consider `CS(=O)(=O)c1ccc(-c2nc3n(c2-c2ccncc2)CCC3)cc1` [SKF-105942], for which the potency estimated from few doses is 1.7 µM in experiment [2] (compound concentrations: 100 nM and 1000 nM (sheet 'Samples'), CATDS: 0.12627731400414099); 1.48 µM in [9] (compound concentrations: 100 nM and 1000 nM (sheet 'Samples'), CATDS: 0.13363559113377599); 1.27 µM in [5] (compound concentrations: 100 nM and 1000 nM (sheet 'Samples'), CATDS: 0.142598499620046); 0.141 µM in experiment [6] (compound concentrations: 100 nM and 1000 nM (sheet 'Samples'), CATDS: 0.51073942178012399).
On to `Fc1ccc(-c2ncn(C3CCNCC3)c2-c2ccnc(Oc3ccc4c(c3)OCO4)n2)cc1` [SB-250715], for which the potency estimated from few doses was 0.271 µM in experiment [11] (setting [16]); 1.05 µM in [7] (setting [16]); 1.56 µM in experiment [8] (setting [16]); 1.26 µM in [4] (setting [16]); 0.00425 µM in [12] (setting [16]); 1.7 µM in experiment [9] (setting [16]).
As for `COc1cc(N2CCN(C(C)C)CC2)ccc1Nc1nc(Nc2cccc(F)c2C(=O)O)c2cc[nH]c2n1` [GSK1819799A], the potency estimated from few doses is 2.22 µM in experiment [2] (compound concentrations: 100 nM and 1000 nM (sheet 'Samples'), CATDS: 4.1353934999492699E-2); 1.87 µM in experiment [7] (compound concentrations: 100 nM and 1000 nM (sheet 'Samples'), CATDS: 4.3561445001152499E-2); 0.0745 µM in [4] (compound concentrations: 100 nM and 1000 nM (sheet 'Samples'), CATDS: 0.24378772023950801).
As to `Cl.Oc1ccc2ncnc(Nc3ccc(OCc4ccccc4)cc3)c2c1` [GI262866A], the potency estimated from few doses in [10] (setting [16]) is 0.506 µM.
Regarding `NC(=O)c1cccnc1COc1cc(-c2ccc(N3CCOCC3)nc2)cc2ncccc12` [BI01125081], the potency estimated from few doses in experiment [2] (setting [16]) was 1.43 µM; in experiment [10] (setting [16]), 1.68 µM; in [6] (setting [16]), 0.126 µM; in experiment [13] (setting [16]) it was 1.31 µM.
Take `Cn1cc(C2=C(c3cn(CCCN/C(N)=N/[N+](=O)[O-])c4ccccc34)C(=O)NC2=O)c2ccccc21` [RO0318161-000]: in experiment [10] (compound concentrations: 100 nM and 1000 nM (sheet 'Samples'), CATDS: 0.37249947882966999), the potency estimated from few doses is 0.866 µM.
Regarding `COc1cccc(C2=C(c3cn(C)c4c(C)cccc34)C(=O)NC2=O)c1` [RO3301012-000], the potency estimated from few doses was 1.55 µM in experiment [9] (compound concentrations: 100 nM and 1000 nM (sheet 'Samples'), CATDS: 0.106114123885474); 2 µM in experiment [10] (compound concentrations: 100 nM and 1000 nM (sheet 'Samples'), CATDS: 9.7216683357623401E-2).
As to `Cl.Fc1cccc(COc2ccc(Nc3ncnc4cc(-c5ccc[nH]5)sc34)cc2Cl)c1` [GW693881A], in [5] (compound concentrations: 100 nM and 1000 nM (sheet 'Samples'), CATDS: 0.24245202120631801), the potency estimated from few doses was 0.56 µM.
On to `Nc1ncnc2c1ncn2-c1cccc(F)c1` [SKF-97560], for which the potency estimated from few doses in [14] is 0.987 µM; in experiment [15], 2.06 µM; in [11] (compound concentrations: 100 nM and 1000 nM (sheet 'Samples'), CATDS: 4.1820376814662601E-2) it was 0.661 µM; in experiment [12] (compound concentrations: 100 nM and 1000 nM (sheet 'Samples'), CATDS: 3.21088228610018E-2) it was 1.45 µM; in experiment [13] (compound concentrations: 100 nM and 1000 nM (sheet 'Samples'), CATDS: 8.5809969501024E-2) it was 0.151 µM.
